Bioassay records (PubChem)
S1P2 ag = agonists of human S1P2 receptor | S1P2-expressing cell line, agonist reporter read-out | activation, % at 4.5 µM | AID 729 | hit rate 0.46% among 97,000; in the data active means activation above about 16%
Target sequence (O95136 whole entry, looked up): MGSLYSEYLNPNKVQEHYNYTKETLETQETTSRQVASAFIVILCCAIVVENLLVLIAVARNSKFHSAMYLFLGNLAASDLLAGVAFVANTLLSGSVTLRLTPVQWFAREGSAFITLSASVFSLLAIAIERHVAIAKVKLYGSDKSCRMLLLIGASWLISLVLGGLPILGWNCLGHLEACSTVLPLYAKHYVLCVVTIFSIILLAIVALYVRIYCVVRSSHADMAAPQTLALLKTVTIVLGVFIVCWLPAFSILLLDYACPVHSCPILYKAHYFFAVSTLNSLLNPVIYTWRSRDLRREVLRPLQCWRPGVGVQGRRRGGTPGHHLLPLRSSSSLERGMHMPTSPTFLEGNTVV
S1P2 antag = S1P2 (human) receptor antagonism; O95136; cell-based S1P2 antagonist assay, inhibition at 5 uM; inhibition, % at 5 µM; hit rate 0.21% among 97,000; AID 736; in the data active means inhibition above about 45%;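 further: CRE beta-lactamase reporter cells expressing human S1P2 stimulated with S1P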
Phagocytosis inh = inhibitors of macrophage phagocytosis. inhibition, % at 5 µM. AID 1029. J774A.1 macrophage IgG-bead phagocytosis, imaging. hit rate 0.07% among 110,000;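 active means inhibition above the mean of the plate negative controls plus 5 SD, cut at about 13% in these data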;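 further: phagocytic index as fraction of beads internalized from green versus red external bead signal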
GALR2 ag = activates the human galanin receptor 2. O43603. GALR2-expressing cells, agonist activation read-out. activation, % (test concentration not listed). hit rate 0.48% among 140,000. AID 803; in the data active means activation above about 5%, passing the limit was not always enough
Target sequence (O43603 whole entry, looked up): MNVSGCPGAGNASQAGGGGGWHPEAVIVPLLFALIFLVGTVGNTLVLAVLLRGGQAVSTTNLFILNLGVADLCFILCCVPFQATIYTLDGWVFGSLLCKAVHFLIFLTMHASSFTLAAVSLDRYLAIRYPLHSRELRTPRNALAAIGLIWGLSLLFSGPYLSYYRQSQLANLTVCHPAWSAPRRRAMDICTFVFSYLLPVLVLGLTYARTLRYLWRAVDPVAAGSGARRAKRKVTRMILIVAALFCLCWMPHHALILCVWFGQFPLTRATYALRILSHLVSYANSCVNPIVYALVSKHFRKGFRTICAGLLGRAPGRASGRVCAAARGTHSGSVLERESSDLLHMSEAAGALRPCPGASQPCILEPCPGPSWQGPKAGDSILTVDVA
GALR2 antag = GALR2 (human) receptor antagonism | O43603 | GALR2-expressing cells, antagonist mode | inhibition, % at 4 µM | hit rate 0.39% among 140,000 | AID 828; in the data active means inhibition above about 27%;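 further: cells stimulated with galanin 1-16 at roughly its EC80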
GALR2 agon conf = GALR2 (human) agonism confirmed; shares compounds with GALR2 ag; GALR2-expressing cells, agonist activation; activation, % at 5.6 µM; hit rate 10% among 460; AID 864; in the data active means activation above about 8.4%
BLA activ ctr = counter-screen for GALR2 agonists: beta-lactamase reporter activators | hit rate 10% among 460 | shares compounds with GALR2 ag | CHO NFAT-bla reporter, beta-lactamase FRET activation | activation, % at 5.6 µM | AID 865;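 active means activation above the screen-wide mean activation plus 3 SD, cut at about 8% in these data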
Large screens that a line does not name were inactive (follow-up assays come after a bar, where shown). Most compounds without a hit are left out; they make up all but 1.3% or so of the library.

COc1cc(SC#N)ccc1N=Cc1c(C)[nH]n(-c2ccc(C)c(C)c2)c1=O	GALR2 ag 12 (no result: S1P2 ag, S1P2 antag) | GALR2 agon conf inactive | BLA activ ctr inactive
O=C(Nc1ccc2c(c1)OCO2)OCc1ccccc1	GALR2 ag 12 | GALR2 agon conf inactive | BLA activ ctr inactive
O=S(=O)(Nc1nc2ccccc2nc1N1CCN(c2ccccc2F)CC1)c1ccc(Cl)cc1	none
COC(=O)c1cn(NC(=O)c2cccc(N(C)C)c2)c(=O)c2ccccc12	none
COC(=O)/C(=C/Nc1ccccc1)[N+](=O)[O-]	none
Oc1ccc(N=C/C=C/c2ccc(Br)cc2)cc1-c1nc2ccccc2s1	none (no result: S1P2 ag, S1P2 antag)
CCOC(=O)C1=C(C)N=C2SC(C(=O)OC)=CC(=O)N2C1c1ccc(F)cc1 (stereo not given)	none (no result: Phagocytosis inh) | GALR2 agon conf inactive | BLA activ ctr inactive
CC(/C=C/c1ccc2c(c1)OCO2)=N/NC(=O)c1ccc(C)nc1	none (no result: S1P2 ag, S1P2 antag)
c1ccc(NCc2cccnc2)cc1	none
Cc1ccccc1C(=O)NNC(=O)CSc1nnc(C)n1-c1ccccc1	none (no result: S1P2 ag, S1P2 antag)
COC(=O)/C(=C/Nc1ccc(O)cc1)[N+](=O)[O-]	none | GALR2 agon conf inactive | BLA activ ctr inactive
CCC(=O)N(CCCN(C)C)c1nc(-c2cc(OC)ccc2OC)cs1	none
CCC(C)C(NC(=O)c1ccccc1NC(=O)c1ccc(OC)cc1)C(=O)NCc1ccco1 (stereo not given)	GALR2 ag 14 | GALR2 agon conf inactive | BLA activ ctr inactive
O=C(O)/C(=C/c1ccco1)NC(=O)c1ccccc1	none (no result: S1P2 ag, S1P2 antag)
O=C(CCc1ccccc1)NNC(=S)NC(=O)c1ccccc1	none (no result: Phagocytosis inh)
COc1cc(C(=O)O/N=C2/C=C(C)C(=O)C=C2C)cc(OC)c1OC	none (no result: S1P2 ag, S1P2 antag)
COc1ccc(-c2nnc3n2N=C(c2cccc(Br)c2)CS3)cc1OC	GALR2 ag 9.7 (no result: S1P2 ag, S1P2 antag) | GALR2 agon conf inactive | BLA activ ctr inactive
CC(Cc1ccccc1)C(=O)N[C@@H](CO)Cc1ccccc1 (stereo not given in full)	GALR2 ag 23 (no result: S1P2 ag, S1P2 antag, Phagocytosis inh) | GALR2 agon conf inactive | BLA activ ctr inactive
O=C(CN1C(=O)NC2(CCc3ccccc32)C1=O)Nc1ccc(N2CCOCC2)cc1 (stereo not given)	none
O=C(Cn1c(COc2ccccc2)nc2ccccc21)Nc1cc(Cl)ccc1Cl	GALR2 ag 10 (no result: S1P2 ag, S1P2 antag) | GALR2 agon conf inactive | BLA activ ctr inactive
COc1ccccc1[C@@H]1C(c2cccc(Cl)c2)=NN(c2ccccc2)[C@H]1C(=O)N1CCOC1=O	GALR2 ag 30 (no result: S1P2 ag, S1P2 antag, Phagocytosis inh) | GALR2 agon conf 13 | BLA activ ctr 22
COc1cccc(Oc2nnnn2-c2ccccc2)c1	none
CC(=O)c1nn(-c2ccc(Br)cc2)cc1C(=O)c1ccccc1	GALR2 ag 8.6 (no result: S1P2 ag, S1P2 antag) | GALR2 agon conf inactive | BLA activ ctr inactive
COc1ccccc1C(=O)N1CCN(c2cccc(Cl)c2)CC1	none (no result: Phagocytosis inh)
Cc1cccc(C2=NN(c3ccc(Br)cc3)[C@@H](C(=O)N3CCOC3=O)[C@@H]2c2ccc(F)cc2)c1	GALR2 ag 9.8 (no result: S1P2 ag, S1P2 antag, Phagocytosis inh) | GALR2 agon conf inactive | BLA activ ctr inactive
CC(Cc1cccs1)NC(=O)Nc1cccc(Cl)c1 (stereo not given)	none
COc1ccc(C(=O)c2sc(NC(C)C)nc2N)cc1OC	none
CCOC(=O)c1c(NC(=O)C2=C(C)NC(=S)NC2c2ccc(CC)cc2)sc(C)c1C (stereo not given)	GALR2 ag 9.5 (no result: S1P2 ag, S1P2 antag) | GALR2 agon conf inactive | BLA activ ctr inactive
O=C(Nc1cccc(O)c1)C(Cc1ccccc1)N1C(=O)c2cccc3cccc(c23)C1=O (stereo not given)	GALR2 ag 10 (no result: S1P2 ag, S1P2 antag) | GALR2 agon conf inactive | BLA activ ctr inactive
COC(=O)c1cn(NC(=O)c2cccc(F)c2)c(=O)c2ccccc12	GALR2 ag 18 | GALR2 agon conf inactive | BLA activ ctr inactive
NC(CC(=O)OC1CCCCC1)C(=O)OC1CCCCC1 (stereo not given)	none | GALR2 agon conf inactive | BLA activ ctr inactive
COC(=O)c1ccc2c(c1)C(C)(C)C(/C=C/c1ccccc1O)=[N+]2C	GALR2 ag 13 (no result: Phagocytosis inh) | GALR2 agon conf inactive | BLA activ ctr inactive
CCCC(=O)c1ccc(N2CCN(C(=O)OCC)CC2)c(F)c1	GALR2 ag 30 | GALR2 agon conf inactive | BLA activ ctr inactive
Cc1cc(Br)ccc1OCCn1ccnc1	none (no result: S1P2 ag, S1P2 antag, Phagocytosis inh)
COc1ccccc1N1CCN(C(CNS(=O)(=O)c2ccccc2)c2cccnc2)CC1 (stereo not given)	none | GALR2 agon conf inactive | BLA activ ctr inactive
CCn1c(SCC(=O)Nc2ccccc2)nc2c1c(=O)n(C)c(=O)n2C	none (no result: Phagocytosis inh)
CC(C)(C)c1cc(CCC(=O)NNC(=S)NC(=O)c2ccccc2)cc(C(C)(C)C)c1O	GALR2 ag 35 (no result: S1P2 ag, S1P2 antag) | GALR2 agon conf 37 | BLA activ ctr 29
CC(C)(C)C(=O)NC(=S)Nc1cc(C(F)(F)F)ccc1N1CCOCC1	none | GALR2 agon conf inactive | BLA activ ctr inactive
O=C(Cn1c(COc2ccccc2)nc2ccccc21)Nc1cc(Cl)cc(Cl)c1	none (no result: S1P2 ag, S1P2 antag)
CCOc1ccc2nc(N3CCC(C(=O)N4CCN(C(=O)c5ccco5)CC4)CC3)sc2c1	none (no result: S1P2 ag, S1P2 antag)
COc1cc(OC)c(-c2cc(C(=O)O)ccc2OC)c(OC)c1	none (no result: S1P2 ag, S1P2 antag)
CC(C)C(C)(C#N)NC(=O)CSc1nc(C2CCCCC2)n(-c2ccccc2)n1 (stereo not given)	none (no result: S1P2 ag, S1P2 antag, Phagocytosis inh)
Cn1nccc1C(=O)Nn1cnnc1	GALR2 ag 20 | GALR2 agon conf inactive | BLA activ ctr inactive
COc1ccc(C2c3c(oc4ccc(Cl)cc4c3=O)C(=O)N2Cc2ccco2)cc1OC (stereo not given)	GALR2 ag 21 (no result: S1P2 ag, S1P2 antag) | GALR2 agon conf inactive | BLA activ ctr inactive
c1cncc(-c2nc(NCC3COc4ccccc4O3)c3ccccc3n2)c1 (stereo not given)	none
O=C1OCCN1C(=O)[C@H]1[C@H](c2ccc(Cl)cc2)C(c2cccc(Cl)c2)=NN1c1ccccc1	GALR2 ag 23 (no result: S1P2 ag, S1P2 antag, Phagocytosis inh) | GALR2 agon conf 10 | BLA activ ctr 19
CCOC(=O)c1ccc(NC(=O)Cn2nnc(-c3ccccc3)n2)cc1	none
O=C(/C=C/c1ccccc1)N1CCN(CCN2C(=O)c3cccc4cccc(c34)C2=O)CC1	none (no result: S1P2 ag, S1P2 antag)
Fc1ccc(NCc2cccnc2)cc1	GALR2 ag 36 | GALR2 agon conf inactive | BLA activ ctr inactive
CCn1c(SCc2nc3ccccc3[nH]2)nnc1-c1ccc(OC)cc1	none
COC(=O)c1sccc1NC(=O)CN(C)NS(=O)(=O)c1ccc(F)cc1	none (no result: Phagocytosis inh) | GALR2 agon conf inactive | BLA activ ctr inactive
Cc1cc(NC(NC(=O)c2ccco2)(C(F)(F)F)C(F)(F)F)no1	none | GALR2 agon conf inactive | BLA activ ctr inactive
CCN(CC)C(c1ccc(F)cc1)c1nnnn1C1CCCCC1 (stereo not given)	GALR2 ag 9.8 | GALR2 agon conf inactive | BLA activ ctr inactive
COCn1ccnc1C(O)(c1ccc(OC)cc1)c1ccc(OC)cc1	none (no result: S1P2 ag, S1P2 antag)
O=C(/C=C/c1ccco1)Nc1sc2c(c1C(=O)O)CCC2	none
